# Laboratory results taken from PubChem BioAssay (EPA / NIEHS).
# Active and inactive are the calls of the source. How the source made its calls: active means hit-call score of the fitted dose curve at least 0.9, where 1 is the maximum; inactive means score below 0.9.
# What was measured:
# Details in all cases: mRNA level, 48 h; actives raise or lower the signal
# [1] = read-out: Insulin-like growth factor-binding protein 1 (IGFBP1), IGFBP1 (gene 3484); assay: LTEA_HepaRG_IGFBP1: Life Technologies and Expression Analysis (LTEA) Assay for Insulin-like growth factor-binding protein 1 (IGFBP1) using HepaRG (AID 2283508)
# How it was run: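 qRT-PCR mRNA read-out (TaqMan, Fluidigm array), normalised to three housekeeping genes; HepaRG cells, 48 h exposure, 8-pt half-log series from 100 uM, 0.5% DMSO vehicle; bidirectional curve fit vs DMSO baseline.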
# [2] = read-out: Interleukin 6 (IL6), IL6 (gene 3569); assay: LTEA_HepaRG_IL6: Life Technologies and Expression Analysis (LTEA) Assay for Interleukin 6 (IL6) using HepaRG (AID 2283509)
# How it was run: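 Transcript levels, normalized to three housekeeping genes, were quantified by qRT-PCR after 48 h chemical treatment of HepaRG cells. Eight-point half-log series from 100 uM in 0.5% DMSO, duplicates. Fitted both directions against DMSO baseline.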
# [3] = read-out: Interleukin 6 Receptor (IL6R), IL6R (gene 3570); assay: LTEA_HepaRG_IL6R: Life Technologies and Expression Analysis (LTEA) Assay for Interleukin 6 Receptor (IL6R) using HepaRG (AID 2283510);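 on AC50: differentiated human HepaRG liver cells in serum-free induction medium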
# How it was run: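 Cells were thawed, plated and cultured 48 h, then medium was changed to serum-free induction medium. Chemicals were added in duplicate (100 uM top, half-log steps, 0.5% DMSO) for 48 h. Lysates were analyzed by qRT-PCR for IL6R expression.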
# [4] = read-out: Keratin 19 (KRT19), KRT19 (gene 3880); assay: LTEA_HepaRG_KRT19: Life Technologies and Expression Analysis (LTEA) Assay for Keratin 19 (KRT19) using HepaRG (AID 2283512)
# How it was run: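 HepaRG, 48 h chemical exposure, 8-pt half-log CRC from 100 uM, 0.5% DMSO vehicle, duplicates. Readout: TaqMan qRT-PCR of KRT19 mRNA, housekeeping-normalized (ACTB/GAPDH/POLR2A). Bidirectional fit vs DMSO baseline.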
# [5] = read-out: JUN Transcription Factor, JUN (gene 3725); assay: LTEA_HepaRG_JUN: Life Technologies and Expression Analysis (LTEA) Assay for JUN Transcription Factor using HepaRG (AID 2283513)
# How it was run: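 Read-out is JUN transcript level by TaqMan qRT-PCR, normalized to ACTB, GAPDH and POLR2A, after 48 h chemical treatment of HepaRG cells. Concentration-response spanned eight half-log points up to 100 uM in 0.5% DMSO.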
# [6] = read-out: Lipase C (LIPC), LIPC (gene 3990); assay: LTEA_HepaRG_LIPC: Life Technologies and Expression Analysis (LTEA) Assay for Lipase C (LIPC) using HepaRG (AID 2283514)
# How it was run: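 LIPC expression was quantified by qRT-PCR against three housekeeping genes (ACTB, GAPDH, POLR2A). Differentiated human HepaRG cells received eight half-log doses (top 100 uM, 0.5% DMSO) in duplicate for 48 h; fitting bidirectional relative to DMSO.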
# [7] = read-out: Lipoprotein lipase (LPL), LPL (gene 4023); assay: LTEA_HepaRG_LPL: Life Technologies and Expression Analysis (LTEA) Assay for Lipoprotein lipase (LPL) using HepaRG (AID 2283515)
# How it was run: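 LPL transcript levels quantified by TaqMan qRT-PCR against three housekeeping genes after 48 h chemical treatment of HepaRG cells. Eight-point half-log series from 100 uM in 0.5% DMSO, tested in duplicate; bidirectional fitting versus vehicle.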
# [8] = read-out: MicroRNA 122 (MIR122), gene 406906; assay: LTEA_HepaRG_MIR122: Life Technologies and Expression Analysis (LTEA) Assay for MicroRNA 122 (MIR122) using HepaRG (AID 2283516); further: the transcript read is the microRNA miR-122
# How it was run: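 Human liver HepaRG cultures receive test chemicals for 48 h at eight half-log concentrations from 100 uM. Expression is quantified by qRT-PCR with ACTB/GAPDH/POLR2A normalization and fitted bidirectionally against 0.5% DMSO.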
# [9] = read-out: matrix metalloproteinase-10 (MMP10), MMP10 (gene 4319); assay: LTEA_HepaRG_MMP10: Life Technologies and Expression Analysis (LTEA) Assay for matrix metalloproteinase-10 (MMP10) using HepaRG (AID 2283517)
# How it was run: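 Expression measured by TaqMan qRT-PCR with ACTB/GAPDH/POLR2A normalisation after 48 h chemical exposure of HepaRG cells. Eight half-log concentrations, top 100 uM, 0.5% DMSO vehicle, duplicates; gain or loss fitted against vehicle.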
# MYC, MYC (gene 4609) = assay: LTEA_HepaRG_MYC: Life Technologies and Expression Analysis (LTEA) Assay for MYC using HepaRG (AID 2283518)
# How it was run: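 qRT-PCR read-out of MYC transcript (Fluidigm TaqMan, housekeeping-normalized) after 48 h chemical exposure of HepaRG cells; eight concentrations, top 100 uM, half-log steps. Bidirectional curve fitting against 0.5% DMSO vehicle baseline.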
# [10] = read-out: matrix metalloproteinase-3 (MMP3), MMP3 (gene 4314); assay: LTEA_HepaRG_MMP3: Life Technologies and Expression Analysis (LTEA) Assay for matrix metalloproteinase-3 (MMP3) using HepaRG (AID 2283519)
# How it was run: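 Fluidigm-based TaqMan qRT-PCR, normalized to ACTB, GAPDH and POLR2A and fitted bidirectionally versus 0.5% DMSO, measured transcript levels. Treatment: duplicate 48 h exposures of HepaRG cells, ~100,000/well, to eight half-log concentrations topping at 100 uM.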
# [11] = read-out: Paternally Expressed 10 (PEG10), PEG10 (gene 23089); assay: LTEA_HepaRG_PEG10: Life Technologies and Expression Analysis (LTEA) Assay for Paternally Expressed 10 (PEG10) using HepaRG (AID 2283520);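 on AC50: PEG10 transcript by qRT-PCR normalised to ACTB GAPDH and POLR2A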
# How it was run: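 Human HepaRG cultures are dosed for 48 h across an eight-point half-log series starting at 100 uM, with 0.5% DMSO as vehicle and baseline. Gain or loss of PEG10 transcript is measured by qRT-PCR and fitted in both directions.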
# [12] = read-out: Protein phosphatase 2A (PPP2R4), PTPA (gene 5524); assay: LTEA_HepaRG_PPP2R4: Life Technologies and Expression Analysis (LTEA) Assay for Protein phosphatase 2A (PPP2R4) using HepaRG (AID 2283522)
# How it was run: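 Cells were plated, cultured 48 h, switched to serum-free induction medium, then dosed for 48 h (8 points, max 100 uM, 0.5% DMSO). RNA was isolated and PPP2R4 expression measured by TaqMan qRT-PCR.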
# [13] = read-out: Phosphatase and tensin (PTEN), PTEN (gene 5728); assay: LTEA_HepaRG_PTEN: Life Technologies and Expression Analysis (LTEA) Assay for Phosphatase and tensin (PTEN) using HepaRG (AID 2283523)
# How it was run: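 Read-out: TaqMan qRT-PCR of PTEN transcript, normalized to three housekeeping genes, fitted in both directions against 0.5% DMSO. Differentiated human HepaRG cultures received chemicals for 48 h, eight-point half-log series topping at 100 uM.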
# [14] = read-out: solute carrier (SLC22A1), SLC22A1 (gene 6580); assay: LTEA_HepaRG_SLC22A1: Life Technologies and Expression Analysis (LTEA) Assay for solute carrier (SLC22A1) using HepaRG (AID 2283524);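 on AC50: differentiated human HepaRG liver cells in serum-free induction medium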
# How it was run: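 Transcript level of SLC22A1 quantified by qRT-PCR (normalized to three housekeeping genes) after 48 h chemical exposure of HepaRG cells, eight concentrations up to 100 µM, half-log steps, 0.5% DMSO vehicle. Gain or loss relative to DMSO fitted bidirectionally.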
# [15] = read-out: Pyruvate Dehydrogenase Kinase 4 (PDK4), PDK4 (gene 5166); assay: LTEA_HepaRG_PDK4: Life Technologies and Expression Analysis (LTEA) Assay for Pyruvate Dehydrogenase Kinase 4 (PDK4) using HepaRG (AID 2283525)
# How it was run: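 Readout is qRT-PCR of PDK4 transcript, normalized to three housekeeping genes, with bidirectional fitting against 0.5% DMSO vehicle. Differentiated HepaRG cells were treated 48 h in serum-free induction medium, duplicate wells, eight-point half-log series topping at 100 uM.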
# [16] = read-out: NAD(P)H dehydrogenase [quinone] 1 (NQO1), NQO1 (gene 1728); assay: LTEA_HepaRG_NQO1: Life Technologies and Expression Analysis (LTEA) Assay for NAD(P)H dehydrogenase [quinone] 1 (NQO1) using HepaRG (AID 2283526)
# How it was run: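 Transcript induction or suppression is quantified by qRT-PCR in human HepaRG liver cells dosed for 48 hours. Eight half-log concentrations topping at 100 uM are used, with 0.5% DMSO as vehicle and baseline.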
# [17] = read-out: Nuclear factor erythroid 2-related factor 2 (Homo sapiens) (UniProt Q16236); assay: LTEA_HepaRG_NFE2L2: Life Technologies and Expression Analysis (LTEA) Assay for Nuclear factor erythroid 2-related factor 2 (NFE2L2) Transcription Factor using HepaRG (AID 2283527);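 on outcome: TaqMan qRT-PCR transcript level normalised to ACTB GAPDH and POLR2A housekeeping genes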
# How it was run: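 NFE2L2 transcript level was read by qRT-PCR (housekeeping ACTB/GAPDH/POLR2A normalisation) after 48 h chemical treatment of HepaRG in serum-free induction medium. Duplicate 8-point half-log curves, top 100 uM, 0.5% DMSO vehicle; up- or down-regulation fitted against vehicle.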
# Nuclear factor erythroid 2-related factor 2 (Homo sapiens), sequence (Q16236 whole entry, looked up): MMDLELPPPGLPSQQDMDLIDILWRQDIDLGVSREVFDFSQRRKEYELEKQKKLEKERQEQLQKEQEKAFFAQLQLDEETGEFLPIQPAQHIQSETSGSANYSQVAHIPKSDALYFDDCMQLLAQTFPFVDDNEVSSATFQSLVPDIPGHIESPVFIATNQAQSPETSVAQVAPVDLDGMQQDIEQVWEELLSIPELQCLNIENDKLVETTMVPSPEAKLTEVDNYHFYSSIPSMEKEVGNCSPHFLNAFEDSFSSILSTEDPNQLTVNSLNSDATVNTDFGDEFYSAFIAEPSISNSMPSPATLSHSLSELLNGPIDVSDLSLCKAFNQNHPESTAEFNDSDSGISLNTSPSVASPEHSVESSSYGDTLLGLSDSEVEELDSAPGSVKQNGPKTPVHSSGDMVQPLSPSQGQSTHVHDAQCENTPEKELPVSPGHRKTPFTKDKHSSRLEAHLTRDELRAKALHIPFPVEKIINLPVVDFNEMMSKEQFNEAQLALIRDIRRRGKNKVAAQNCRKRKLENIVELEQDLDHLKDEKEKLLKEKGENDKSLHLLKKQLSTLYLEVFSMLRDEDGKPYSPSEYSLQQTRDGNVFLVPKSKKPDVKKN
smiles,measurement,setting,value
CCCCCCCC(=O)O,outcome,[1],inactive
same,outcome,[2],inactive
same,outcome,[3],inactive
same,outcome,[4],inactive
same,outcome,[5],inactive
same,outcome,[6],inactive
same,outcome,[7],inactive
same,outcome,[8],inactive
same,outcome,[9],inactive
same,outcome,"MYC, MYC (gene 4609)",inactive
same,outcome,[10],inactive
same,outcome,[11],inactive
same,outcome,[12],inactive
same,outcome,[13],inactive
same,outcome,[14],inactive
same,outcome,[15],inactive
same,outcome,[16],inactive
same,AC50,[17],12.3 µM (active)
COCC(C)O (stereo unspecified),outcome,[1],inactive
same,outcome,[2],inactive
same,outcome,[3],inactive
same,outcome,[4],inactive
same,outcome,[5],inactive
same,outcome,[6],inactive
same,outcome,[7],inactive
same,outcome,[8],inactive
same,outcome,[9],inactive
same,outcome,"MYC, MYC (gene 4609)",inactive
same,outcome,[10],inactive
same,outcome,[11],inactive
same,outcome,[12],inactive
same,outcome,[13],inactive
same,outcome,[14],inactive
same,outcome,[15],inactive
same,outcome,[16],inactive
same,outcome,[17],inactive
CN(C)C=O,outcome,[1],inactive
same,outcome,[2],inactive
same,outcome,[3],inactive
same,outcome,[4],inactive
same,outcome,[5],inactive
same,outcome,[6],inactive
same,outcome,[7],inactive
same,outcome,[8],inactive
same,outcome,[9],inactive
same,outcome,"MYC, MYC (gene 4609)",inactive
same,outcome,[10],inactive
same,outcome,[11],inactive
same,outcome,[12],inactive
same,outcome,[13],inactive
same,outcome,[14],inactive
same,outcome,[15],inactive
same,outcome,[16],inactive
same,outcome,[17],inactive
Cc1cc(CCN2CCN(c3nsc4ccccc34)CC2)cc2c1NC(=O)CC2(C)C,AC50,[1],90.9 µM (active)
same,AC50,[2],79.3 µM (active)
same,AC50,[3],84.7 µM (active)
same,AC50,[4],50 µM (active)
same,outcome,[5],inactive
same,AC50,[6],81.6 µM (active)
same,AC50,[7],50 µM (active)
same,AC50,[8],78.5 µM (active)
same,outcome,[9],inactive
same,AC50,"MYC, MYC (gene 4609)",87.1 µM (active)
same,outcome,[10],inactive
same,outcome,[11],inactive
same,outcome,[12],inactive
same,outcome,[13],inactive
same,AC50,[14],84.8 µM (active)
same,AC50,[15],4.39 µM (active)
same,outcome,[16],inactive
same,AC50,[17],50 µM (active)
O=[N+]([O-])c1ccc(O)cc1,outcome,[1],inactive
same,outcome,[2],inactive
same,outcome,[3],inactive
same,outcome,[4],inactive
same,outcome,[5],inactive
same,outcome,[6],inactive
same,outcome,[7],inactive
same,outcome,[8],inactive
same,outcome,[9],inactive
same,outcome,"MYC, MYC (gene 4609)",inactive
same,outcome,[10],inactive
same,outcome,[11],inactive
same,outcome,[12],inactive
same,outcome,[13],inactive
same,outcome,[14],inactive
same,outcome,[15],inactive
same,outcome,[16],inactive
same,outcome,[17],inactive
c1ccc2cc3c(ccc4ccccc43)cc2c1,AC50,[1],8.36 µM (active)
same,outcome,[2],inactive
same,AC50,[3],9.75 µM (active)
same,AC50,[4],5.58 µM (active)
same,outcome,[5],inactive
same,AC50,[6],12.7 µM (active)
same,AC50,[7],7.72 µM (active)
same,AC50,[8],15 µM (active)
same,outcome,[9],inactive
same,AC50,"MYC, MYC (gene 4609)",13.4 µM (active)
same,outcome,[10],inactive
same,AC50,[11],12.1 µM (active)
same,outcome,[12],inactive
same,outcome,[13],inactive
same,AC50,[14],18.6 µM (active)
same,AC50,[15],22.9 µM (active)
same,outcome,[16],inactive
same,outcome,[17],inactive
CC#C[C@]1(O)CC[C@H]2[C@@H]3CCC4=CC(=O)CCC4=C3[C@@H](c3ccc(N(C)C)cc3)C[C@@]21C,AC50,[1],23.6 µM (active)
same,AC50,[2],37.4 µM (active)
same,AC50,[3],12.9 µM (active)
same,outcome,[4],inactive
same,AC50,[5],33.7 µM (active)
same,AC50,[6],67.2 µM (active)
same,AC50,[7],76.2 µM (active)
same,AC50,[8],50 µM (active)
same,AC50,[9],33.5 µM (active)
same,AC50,"MYC, MYC (gene 4609)",50 µM (active)
same,outcome,[10],inactive
same,outcome,[11],inactive
same,AC50,[12],13.8 µM (active)
same,outcome,[13],inactive
same,AC50,[14],25.2 µM (active)
same,AC50,[15],0.504 µM (active)
same,outcome,[16],inactive
same,AC50,[17],50 µM (active)
